Several values for one entry are separate records, joined by “and”; a condition that tells them apart may be missing. Equal entries are not always repeated. Results filed as inconclusive are left out. Where a call stands in place of a potency, no number is given. Some structures have more than one record in an assay (separate samples or runs), and their calls can disagree. Activity calls are given as the source filed them. Calls come from the whole dose curve.
Potency is the fitted concentration of half-maximal effect.

The assay can be described thus: qHTS assay to identify small molecule agonists of the NFkB signaling pathway - cell viability counter screen (AID 1159515). Note: nearly all actives have a fitted effect of over 55% in size. To be noted: NFkB-bla ME-180 viability, CellTiter-Glo luminescence, 5 h; series mostly up to 61 µM. An excerpt:
National Center for Advancing Translational Sciences [NCATS]
NIH Chemical Genomics Center [NCGC]
U.S. Environmental Protection Agency [EPA]
National Institutes of Environmental Health Sciences [NIEHS]
National Toxicology Program [NTP]
U.S. Food and Drug Administration [FDA]
Transcription factors and their stimulated target gene expression play pivotal roles across many cellular processes including responses to environmental stimuli. Proper regulation of associated pathways is critical to maintain cell health and function. Constitutive activation of transcription factor pathways has been implicated in tumors as it may block cellular functions such as apoptosis and lead to invasion and metastasis. One important transcription factor that stimulates gene expression in response to cytokines, UV radiation, and other stimuli is nuclear factor-kappa B (NFkB). To measure activation of the NFkB pathway, the CellSensor NFkB-bla ME-180 cell line (Life Technologies, Carlsbad, CA) that stably expresses beta-lactamase reporter gene under the regulation of a NF-kB response element was used. This assay allows measurement of the NFkB pathway activity induced by compounds in a ME-180 cell line. This system quantitates NF-kB activity using a FRET-based assay system where beta-lactamase expression disrupts FRET, allowing for fluorescent measurement of activity. This cell line has been used to screen the Tox21 10K compound library and to identify compounds that induce the NFkB pathway activity. The cytotoxicity of the Tox21 compound library against the NFkB-bla ME-180 cell line was tested in parallel by measuring cell viability using the CellTiter-Glo assay in the same wells.
Tox21 Assay Protocol Summary:
NFkB-bla ME-180 cells were dispensed at 2,000 cells/6 uL of assay medium per well into black wall/clear-bottom 1536-well plates using a Multidrop Combi (ThermoFisher Scientific, Waltham, MA) dispenser. After the assay plates were incubated at 37 C and 5% CO2 for an overnight, 23 nL of compounds dissolved in DMSO, positive controls or DMSO only was transferred to the assay plate by a Pintool station (Kalypsys, San Diego, CA). The assay plates were incubated at 37 C and 5% CO2 for 5 hr. One uL of LiveBLAzer B/G FRET substrate (Life Technologies) was added using a Flying Reagent Dispenser (Aurora Discovery, San Diego, CA) and the plates were incubated at room temperature for 1.5 hr. Fluorescence intensity (405 nm excitation, 460 nm and 530 nm emissions) was measured using an Envision plate reader (PerkinElmer, Shelton, CT). For cytotoxicity, 3 ul/well of CellTiter-Glo reagent was added into the assay plates using an FRD. After 30 min incubation at room temperature, the luminescence intensity was measured using a ViewLux plate reader (PerkinElmer).
For `Clc1cccc(Cl)c1`, the Potency result was “inactive”. Consider `N#CC(c1ccccc1)c1ccccc1`, for which the Potency result was “inactive”. Next, `CC(C)(c1ccc(OCC2CO2)cc1)c1ccc(OCC2CO2)cc1` (stereo not given): “inactive”; `O=P(OCCCl)(OCCCl)OCCCl`: “inactive”. As for `COc1ccc(C=O)cc1OC`, the Potency result was “inactive”. In the case of `CCOP(=S)(OCC)SCSC(C)(C)C`, the Potency entry was “inactive”. For `CN(C)c1ccccc1`, the Potency entry was “inactive”. Next, `N#CCCCCC#N`: “inactive”; `ClC(Cl)(Cl)Br`: “inactive”; `COP(=O)(NC(C)=O)SC` (stereo not given): “inactive”.

Turning to `C[N+](C)(C)C`, the Potency result is “inactive”. Consider `NN=C(N)N`, for which the Potency result is “inactive”. Take `CC(C)CON=O`: the Potency entry is “inactive”. Take `Nc1ncn[nH]1`: the Potency result is “inactive”.

For the compound `ClC(Cl)(Cl)c1ccccc1`, the Potency result is “inactive”. Next, `[CH3][Sn]([Cl])([Cl])[Cl]`: “inactive”; `CCCCCCCC[N+](C)(CCCCCCCC)CCCCCCCC`: 17.3 µM (active) and 24.5 µM (active); `N#Cc1nn(-c2c(Cl)cc(C(F)(F)F)cc2Cl)c(N)c1S(=O)C(F)(F)F` (stereo not given): “inactive”. Next, `CNC(=O)CSP(=S)(OC)OC`: “inactive”; `CC(C)COC(=O)c1ccccc1C(=O)OCC(C)C`: “inactive”; `CC(O)CN(CC(C)O)CC(C)O` (stereo not given): “inactive”.

In the case of `ClC(Cl)=C(Cl)C(Cl)=C(Cl)Cl`, the Potency result was “inactive”. With `O=NN(c1ccccc1)c1ccccc1`, the Potency entry is “inactive”. As to `COc1ccc(CO)cc1`, the Potency entry is “inactive”. Turning to `CCOP(=O)(O)OCC` (tested in a mixture with another compound), the Potency entry is “inactive and 54.5 µM (active)”. Next, `Nc1ccc([N+](=O)[O-])cc1N`: “inactive”. With `CCOS(=O)(=O)OCC`, the Potency entry is “inactive”. With `CC(C)(c1ccccc1)c1ccc(O)cc1`, the Potency was 43.3 µM (active) and 54.9 µM (active).

Turning to `O=[N+]([O-])c1ccc(Cl)c([N+](=O)[O-])c1`, the Potency was 49.7 µM (active) and 54.9 µM (active). Consider `CCOP(=S)(OCC)SCn1c(=O)oc2cc(Cl)ccc21`, for which the Potency result is “inactive”. For `C[C@]12CCC(=O)C=C1CC[C@@H]1[C@@H]2CC[C@@]2(C)[C@H]1CC[C@]2(C)O`, the Potency result was “inactive”.

As to `Clc1ccc(C(Cl)(Cl)Cl)cc1`, the Potency result was “inactive”. Turning to `CC1CC(=O)O1` (stereo not given), the Potency result was “inactive”. In the case of `Clc1cccc(C(Cl)(Cl)Cl)n1`, the Potency result is “inactive”. Next, `CCOC(=O)c1ccccc1N`: “inactive”; `CCCCOCCOC(C)=O`: “inactive”. Next, `COc1ccc(O)c(C(C)(C)C)c1`: “inactive”.

As to `CC(C)=CC1C(C(=O)OCN2C(=O)C3=C(CCCC3)C2=O)C1(C)C` (stereo not given), the Potency result was “inactive”. With `Oc1ccc(Cl)cc1Cl`, the Potency entry was “inactive”. `COP(=S)(OC)SCn1nnc2ccccc2c1=O`: the Potency result is “inactive”.

The values are drawn from PubChem BioAssay (Tox21).
